# Results taken from PubChem BioAssay AID1159580 (chemical genetic matrix, 2015).
# About 2,000 (36%) of roughly 5,500 compounds were called active. About 18% were inconclusive and are not listed. This is one part of the list. Unmarked numbers belong to inactive results. No stated cut-off is given here; in the data, active means normalized growth mostly below about 0.91 (no sharp cut-off); inconclusive means no clear call, values can overlap the other calls; inactive means mostly above about 0.92.
# Assay: chemical genetic growth profiling, strain panel (AID 1159580);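 further: tested at 20 µM; growth read once vehicle control cultures reached saturation at 30 °C; 1 = growth at the plate median or of vehicle wells; lower values mean less growth of the strain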
# Conditions: S. cerevisiae deletion strains, growth OD
# [1] = locus YAL013W, strain DEP1, active compounds read low
# [2] = locus YBR229C, strain ROT2, active compounds read low
# [3] = locus YDL101C, strain DUN1, active compounds read low
# [4] = locus YDL134C, strain PPH21, active compounds read low
# [5] = locus YDR150W, strain NUM1, active compounds read low
# [6] = locus YEL061C, strain CIN8, active compounds read low
# [7] = locus YGR078C, strain PAC10, active compounds read low
# [8] = locus YHR030C, strain SLT2, active compounds read low
# [9] = locus YHR087W, strain rtc3, active compounds read low
# [10] = locus YJR043C, strain POL32, active compounds read low
# [11] = locus YJR075W, strain HOC1, active compounds read low
# [12] = locus YLR039C, strain RIC1, active compounds read low
# [13] = locus YLR058C, strain SHM2 (second series), active compounds read low
# [14] = locus YLR085C, strain ARP6, active compounds read low
# [15] = locus YLR262C, strain YPT6, active compounds read low
# [16] = locus YML094W, strain GIM5, active compounds read low
# [17] = locus YMR219W, strain ESC1, active compounds read low
# [18] = locus YMR263W, strain SAP30, active compounds read low
# [19] = locus YNL153C, strain GIM3, active compounds read low
# [20] = locus YNL298W, strain CLA4 (second series), active compounds read low
# [21] = locus YNL322C, strain KRE1, active compounds read low
# [22] = locus YNR030W, strain Alg12, active compounds read low
# [23] = locus YPL055C, strain LGE1, active compounds read low
# [24] = locus YPL241C, strain CIN2, active compounds read low
# [25] = locus YPR135W, strain CTF4, active compounds read low
smiles,measurement,setting,value
Cc1cccc(Cn2c(C)c(C)c(S(=O)(=O)c3ccccc3)c2N)c1C,normalized growth,[1],1.03
same,normalized growth,[2],1.01
same,normalized growth,[3],0.98
same,normalized growth,[4],0.978
same,normalized growth,[5],1.01
same,normalized growth,[6],0.998
same,normalized growth,[7],1.03
same,normalized growth,"locus YGR229C, strain SMI1, active compounds read low",0.984
same,normalized growth,[8],0.917
same,normalized growth,[9],1.01
same,normalized growth,"locus YJL187C, strain SWE1, active compounds read low",0.996
same,normalized growth,[10],1
same,normalized growth,[11],0.996
same,normalized growth,"locus YKL190W, strain CNB1, active compounds read low",0.987
same,normalized growth,[12],0.803
same,normalized growth,[13],0.999
same,normalized growth,[14],1.24 [resistant] (active)
same,normalized growth,[15],0.873
same,normalized growth,[16],1.05
same,normalized growth,[17],1.01
same,normalized growth,[18],1.01
same,normalized growth,"locus YNL128W, strain TEP1, active compounds read low",0.998
same,normalized growth,[19],1.04
same,normalized growth,[20],0.98
same,normalized growth,[21],1
same,normalized growth,[22],1.01
same,normalized growth,[23],1.06
same,normalized growth,[24],1.03
same,normalized growth,[25],1.16
CCCS(=O)(=O)c1c(C)c(C)n(Cc2ccccc2)c1N,normalized growth,[1],1.02
same,normalized growth,[2],1.01
same,normalized growth,[3],0.972
same,normalized growth,[4],0.999
same,normalized growth,[5],1
same,normalized growth,[6],0.999
same,normalized growth,[7],1
same,normalized growth,[8],1.06
same,normalized growth,[9],1
same,normalized growth,[10],0.997
same,normalized growth,[11],0.99
same,normalized growth,[12],1.05
same,normalized growth,[13],1
same,normalized growth,[14],1.27 [resistant] (active)
same,normalized growth,[15],1.03
same,normalized growth,[16],1.04
same,normalized growth,[17],1
same,normalized growth,[18],0.999
same,normalized growth,"locus YMR307W, strain GAS1, active compounds read low",1.14
same,normalized growth,[19],1
same,normalized growth,[20],1.02
same,normalized growth,[21],0.999
same,normalized growth,[22],1.02
same,normalized growth,"locus YOL006C, strain TOP1, active compounds read low",1.2
same,normalized growth,[23],1.06
same,normalized growth,[24],1.1
same,normalized growth,[25],1.15
